Screens from PubChem.
TSHR ag = qHTS Assay for Agonists of the Thyroid Stimulating Hormone Receptor | AID 926, 2007 | hit rate 0.48% among 73,000 | HEK293-CNG-TSHR cells (CNG channel as cAMP sensor), membrane potential dye, cAMP | Potency, µM (titrated, usually from 57.1 µM), without a hit: top-dose activation, usual class: activators | Thyrotropin receptor (Homo sapiens), P16473; active means well fitted activation curve with a large enough effect in the main read-out, with a control signal flat, not every such curve was filed as active; inconclusive means small, poorly fitted or top-dose-only effect, or a change in a side signal; inactive means no such curve, though single readings can be large or run the other way; % of control where 0% means no effect;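 further: the control signal comes from parental cells without the receptor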
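HEK 293 cells stably expressing TSHR and a cAMP-gated CNG channel; parental CNG-only cells as counterscreen. Cells preloaded 60 min with membrane potential dye plus 100 uM RO 20-1724, then compound 30 min; fluorescence read at 590 nm.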
HEK293 cAMP cs = qHTS Assay for Agonists of the Thyroid Stimulating Hormone Receptor: Activators of Intracellular cAMP Concentrations in Parental HEK 293. parental HEK293 CNG cAMP sensor, membrane potential fluorescence. Potency, µM (top dose mostly 57.1 µM), inactives show at the highest dose activation, actives largely listed as activators. hit rate 2.5% among 73,000. AID 938, 2007; further: % of control where 0% means no effect; nearly all actives have a fitted effect of over 55% in size
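Parental HEK 293 cells stably expressing a cAMP-gated CNG channel were loaded with membrane potential dye containing 100 uM RO 20-1724 for 60 min. Compound added for 30 min; depolarization read as fluorescence intensity at 590 nm.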
ERK AVP inh = qHTS Assay for Inhibitors of the ERK Signaling Pathway using a Homogeneous Screening Assay; HEK293-V1b, vasopressin-stimulated pERK AlphaScreen; Potency, µM (titrated, usually from 57.5 µM), without a hit: top-dose activity, negative = inhibition, usual class: inhibitors; hit rate 0.99% among 72,000; further: on the % scale 0 is the no-effect control and ±100 the full control effect; nearly all actives have a fitted effect of over 55% in size
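Overnight-seeded V1b-HEK293 cells in 1% FBS got compound, then vasopressin (25 nM final, 5 min, 37C), then lysis buffer. AlphaScreen detection of phospho-ERK; activity normalized to basal and full-stimulation controls.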
Tau fil binding = qHTS Assay for Tau Filament Binding; Microtubule-associated protein tau (Homo sapiens), P10636; recombinant tau filaments, thioflavin S fluorescence, 15 h; filaments grown with octadecylsulfate alongside compound; Potency, µM (titrated, usually from 57.1 µM), for the others: at the highest dose activity change, negative = inhibition; hit rate 2% among 71,000;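 further: on the % scale 0 is the no-effect control and ±100 the full control effect; actives lower thioflavin S fluorescence by blocking filaments or displacing dye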
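Tau 2 uM in ThS buffer dispensed; compound added; 60 uM ODS added (finals 1 uM tau, 30 uM ODS); 15 h 37 C; fluor ex450/em510.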
FLuc inh = qHTS Assay for Inhibitors of Firefly Luciferase. Luciferin 4-monooxygenase (Photinus pyralis), P08659. purified firefly luciferase, luminescence, 8 min. Potency, µM (highest dose often 57.1 µM), for inactives: top-dose activity change, negative = inhibition, hits mostly inhibitors. hit rate 2.2% among 72,000. AID 411, 2009; further: on the % scale 0 is the no-effect control and ±100 the full control effect; nearly all actives have a fitted effect of over 40% in size
Target sequence (P08659 whole entry, looked up): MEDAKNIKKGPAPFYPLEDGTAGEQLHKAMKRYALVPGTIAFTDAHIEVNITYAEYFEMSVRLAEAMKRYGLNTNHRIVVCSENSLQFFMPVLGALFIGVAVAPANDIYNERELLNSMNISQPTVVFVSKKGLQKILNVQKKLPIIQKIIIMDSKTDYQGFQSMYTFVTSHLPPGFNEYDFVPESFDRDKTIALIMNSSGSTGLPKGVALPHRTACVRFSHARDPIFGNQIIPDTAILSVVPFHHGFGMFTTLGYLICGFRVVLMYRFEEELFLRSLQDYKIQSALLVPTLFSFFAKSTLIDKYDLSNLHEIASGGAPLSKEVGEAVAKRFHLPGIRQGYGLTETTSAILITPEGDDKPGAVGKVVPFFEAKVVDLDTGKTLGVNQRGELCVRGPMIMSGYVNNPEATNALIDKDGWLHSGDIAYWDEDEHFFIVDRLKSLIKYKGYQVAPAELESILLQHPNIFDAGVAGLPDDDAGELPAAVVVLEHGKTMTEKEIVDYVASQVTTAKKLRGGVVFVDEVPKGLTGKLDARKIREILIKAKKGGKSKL
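Titration-based qHTS; buffer 50 mM imidazole pH 7.2, 50 mM KCl, 7 mM MgCl2, 10 uM ATP, 0.01% Tween 20, 0.05% BSA; luciferase/luciferin detector mix added after compound; 8 min, ambient; luminescence.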
Bst PK mod = Pyruvate Kinase; purified pyruvate kinase, luminescence ATP production; ribose 5-phosphate activator present at AC10; hit rate 1.2% among 51,000; Potency, µM; in the data active means potency below about 11 µM; inconclusive means mostly about 12 µM to 25 µM;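 the screen sought inhibitors and activators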;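 further: scaled between full activation by ribose 5 phosphate and full inhibition by luteolin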
Starred values were filed as active, the others as inactive; i = inactive; u = inconclusive; x = not tested or not shown; ! = not confirmed by another sample; [ ] = dose if it differs, or a comment. Shown are actives, neighbours in structure and some others; about 7.2% of the full set was active somewhere. Unless noted, the call rests on the fitted dose curve; in most records, active means well fitted curve in the direction sought with a large enough effect; inconclusive means small, poorly fitted or top-dose-only effect, or another doubt; inactive means no such curve, though single readings can be large; an effect the other way counts as inactive or inconclusive. Potency means the concentration at half of the fitted maximal effect.

SMILES | TSHR ag | HEK293 cAMP cs | ERK AVP inh | Tau fil binding | FLuc inh | Bst PK mod
ClC1=C(Cl)C2(Cl)C3C4CC(C5OC45)C3C1(Cl)C2(Cl)Cl (centres undefined) | 25µM* | 21% | 13% | -9% | x | x
CC(c1ccccc1F)n1cc(C(=O)Nc2ccc3nc[nH]c3c2)nn1 (centres undefined) | -1% | 21% | 15% | 0% | -4% | u
C[C@H](N[C@@H](C)CCc1ccccc1)[C@H](O)c1ccc(O)cc1 | u | u | u | -11% | -1% | x
CO[C@@H]([CH2][Hg])CN1C(=O)c2ccccc2S1(=O)=O.Cn1c(=O)c2nc[nH]c2n(C)c1=O | 2%[11.4 µM] | 9%[11.4 µM] | 11%[11.5 µM] | -1%[11.4 µM] | -7%[11.4 µM] | x
O=[N+]([O-])c1cccc2ccccc12 | -1% | -19% | 2% | 8% | x | x
COC(=O)c1c(C)oc2ccc(OC(=O)N3CCOCC3)cc12 | 25µM* | 5% | -13% | 7% | 2% | >57
O=C(O)CN1CCN(CC(=O)O)CC(=O)[O][Hg][O]C(=O)C1 | 2%[11.4 µM] | -7%[11.4 µM] | -20%[11.5 µM] | 2%[11.4 µM] | -11%[11.4 µM] | x
CCCCn1c(NC(=O)c2ccco2)c(C(=O)OCC)c2nc3ccccc3nc21 | u | 6.3µM* | -4% | 155% | 2% | >57
CCNC(=O)[C@@H]1O[C@@H](n2cnc3c(N)ncnc32)[C@@H](O)[C@H]1O | u | 0.16µM* | -38% | 6% | 1% | x
O=C(Nc1ccc2c(c1)OCO2)c1cn(Cc2ccc(F)cc2)nn1 | -9% | -6% | -4% | 13µM* | -6% | >57
O=C(O)[C@@H]1[C@H](C(=O)O)[C@]2(Cl)C(Cl)=C(Cl)[C@@]1(Cl)C2(Cl)Cl | -2%[11.4 µM] | 3%[11.4 µM] | u | -8%[11.4 µM] | 0%[11.4 µM] | x
Clc1ccc(CO[C@@H](Cn2ccnc2)c2ccc(Cl)cc2Cl)cc1 | u | 16µM* | -5%[25.7 µM] | 2%[25.6 µM] | 11%[25.5 µM] | x
COCCOC(=O)c1c(N)n(Cc2ccccc2)c2nc3ccccc3nc12 | u | 16µM* | -11% | 17% | 0% | >57
Oc1ccc2c3c1O[C@@H]1c4[nH]c5c(c4C[C@@]4(O)[C@@H](C2)N(CC2CC2)CC[C@]314)C[C@]1(O)[C@@H]2Cc3ccc(O)c4c3[C@@]1(CCN2CC1CC1)[C@H]5O4 | u | u | 7% | 2% | 0% | x
CN(C(=O)Cc1ccc(Cl)c(Cl)c1)[C@H](CN1CCCC1)c1ccccc1 | u | 32µM* | 50% | -30% | 0% | x
O=[As](O)(O)c1ccc(N=Nc2ccc(O)cc2)cc1 | 7%[11.4 µM] | -3%[11.4 µM] | -3%[11.5 µM] | 3.2µM* | -2%[11.4 µM] | x
CN1Cc2ccccc2[C@@H]2c3cccc4[nH]cc(c34)C[C@H]21 | -14% | -11% | u | 25µM* | 1% | x
[O]=[Cr](=[O])([OH])[O][Cr](=[O])(=[O])[OH] | u | -22% | 18% | 1.3µM*! | x | x
COc1ccc(Cn2c(N)c(C(=O)NCc3ccco3)c3nc4ccccc4nc32)cc1 | 6% | 12% | 22% | 6.3µM* | 2% | x
O=C(O)c1cccc(Cl)c1 | -9% | 17% | -14% | 18% | x | x
C#CCN[C@@H](C)Cc1ccccc1 | x | 5% | -15% | -10% | 1% | x
CC(C)CCn1c(N)c(C(=O)OCC2CCCO2)c2nc3ccccc3nc21 (centres undefined) | u | 20µM* | -29% | -10% | -3% | >57
Nc1cccc2c(N)cccc12 | u | 17% | -7% | 32µM* | x | x
CC1=C[C@@H]2c3cccc4[nH]cc(c34)C[C@H]2N(C)C1 | -7% | -10% | x | 91% | -2% | x
Cn1cnc2cc(NC(=O)c3ccc(Cl)cc3)ccc21 | -6% | 5% | 4% | 20% | 13µM* | x
SMILES | TSHR ag | HEK293 cAMP cs | ERK AVP inh | Tau fil binding | FLuc inh | Bst PK mod
O=C(O)c1cc[c]([Hg][Cl])cc1 | x | 8% | 19% | -6% | 16µM* | x
CCN1C[C@]2(C)CC[C@@H](O)[C@]34[C@@H]5CC6[C@@H](OC)C[C@@](O)([C@H]5[C@@H]6O)[C@@H](C[C@@H]23)[C@H]14 | 5% | 1% | -5% | 0% | -2% | x
CCCCOCCCn1c(N)c(C(=O)OCCOC)c2nc3ccccc3nc21 | x | x | x | x | 2%[25.5 µM] | >26
N#Cc1ccc(CN2CCCC3(CCN(C(=O)Oc4ccccc4)CC3)C2)cc1 | u | 16µM* | 4% | 2% | 0%[11.4 µM] | x
C[C@@]12CC[C@H]3[C@@H](CC[C@@H]4C[C@H](O)CC[C@]43C)[C@H]1CC[C@H]2O | u | u | -14% | 11% | -2% | x
C/C=C1\C[C@H](C)[C@](O)(CO)C(=O)OCC2=CCN3CC[C@@H](OC1=O)[C@@H]23 | 8% | 9% | x | -22% | 1%[11.4 µM] | x
CC(C)C[C@H](NP(=O)(O)O[C@@H]1O[C@@H](C)[C@@H](O)[C@@H](O)[C@H]1O)C(=O)N[C@@H](Cc1c[nH]c2ccccc12)C(=O)O | 2% | -3% | -12% | 5% | 0% | x
C[C@]1(C(=O)O)[C@@H]2CC[C@@H](O2)[C@@]1(C)C(=O)O | 9% | 16% | 7.9µM* | 2% | 2% | x
O=C(O)[C@H]1C2c3ccccc3C(c3ccccc32)[C@@H]1C(=O)NCC1CC1 | 0%[11.4 µM] | 7%[11.4 µM] | -8%[11.5 µM] | 7%[11.4 µM] | 5%[11.4 µM] | x
C#CCO | 3% | 13% | 16% | 3% | x | x
COc1cc2c(C(=O)N3CCN(C)CC3)c(C)n(C)c2cc1Br | u | 20µM* | -14% | 25% | -4% | >57
CCn1nc(-c2cccs2)nc2c(=O)n(C)c(=O)nc1-2 | u | 3.2µM* | 8% | -8% | 0% | >57
C[C@]12CC[C@H](O)C[C@@H]1CC[C@H]1[C@H]2CC[C@]2(C)[C@H](C(=O)CO)CC[C@@H]12 | u | 4% | 9% | 2% | -7% | x
